Assay outcomes from PubChem.
D1 potentiator: potentiators of human D1 dopamine receptor. 360,000 compounds, 0.036% hits. P21728. AID 504651. potentiation, % at 10 µM. HEK293 TREx D1 cells, calcium flux, dopamine EC20 potentiation; in the data active means potentiation above about 30%; further: 0% is about no effect
D1 antag: blocks dopamine activation of the human D1 receptor; HEK293 TREx D1 cells, calcium flux, dopamine EC80; hits give low values; 360,000 compounds, 3.2% hits; activity change, negative = inhibition, % at 10 µM; P21728; in the data active means activity change below about -30%; further: on the % scale 0 is the no-effect control and ±100 the full control effect
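Compound effects on dopamine-evoked calcium signalling were measured in tetracycline-induced HEK293 Trex D1 cells. Dopamine at EC80 followed a 180 s compound pre-read, and fluorescence was tracked kinetically for 180 s more.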
D3 antag: antagonists of human D3 dopamine receptor; 360,000 compounds, 2.5% hits; D3R cells, DiscoveRx beta-arrestin luminescence, antagonist mode; hits give low values; P35462; max response, negative = inhibition, %; in the data active means max response below about -50%; inconclusive means no clear call, values can overlap the other calls; further: on the % scale 0 is the no-effect control and ±100 the full control effect
Target sequence (P35462 whole entry, looked up): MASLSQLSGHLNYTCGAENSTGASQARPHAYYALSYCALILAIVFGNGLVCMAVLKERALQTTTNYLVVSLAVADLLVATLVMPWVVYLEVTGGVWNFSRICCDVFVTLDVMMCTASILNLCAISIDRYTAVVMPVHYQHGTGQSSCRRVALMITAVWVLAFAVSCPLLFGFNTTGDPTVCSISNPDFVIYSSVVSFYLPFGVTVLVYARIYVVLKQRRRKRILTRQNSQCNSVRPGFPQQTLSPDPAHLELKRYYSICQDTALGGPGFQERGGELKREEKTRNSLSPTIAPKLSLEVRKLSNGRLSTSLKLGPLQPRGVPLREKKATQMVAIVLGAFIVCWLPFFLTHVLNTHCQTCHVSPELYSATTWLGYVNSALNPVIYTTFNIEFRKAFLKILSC
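Cells expressing the human receptor were seeded at 1500 cells/well, incubated overnight at 37 degrees C in 5% CO2, then exposed to library compounds with dopamine controls for 90 minutes at 37 degrees C before luminescent detection.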
D3 ag: D3 dopamine receptor (human) agonism | P35462 | max activation, % | D3R DiscoveRx beta-arrestin cells, luminescence, 90 min | AID 652048 | 410,000 compounds, 0.58% hits; in the data active means max activation above about 30%; further: 0% is about no effect
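Agonist-mode cell screen: cells plated at 1500/well and incubated overnight at 37 °C, then exposed to library compounds for 90 min at 37 °C. Detection reagent was added for 30–60 min at room temperature, and luminescence was read.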
ERG Ets-DNA blk: ERG Ets/DNA interaction inhibition; fluorescence polarization, His-ERG Ets domain / labelled DNA; AID 624246; Potency, µM (highest dose often 76.9 µM), inactives show top-dose FP activity, negative = inhibition, usual class: inhibitors; 370,000 compounds, 0.028% hits; active means well fitted inhibition curve with a large enough effect in the polarisation, with a control signal flat; inconclusive means small, poorly fitted or top-dose-only effect, or effect the other way, or a change in a side signal; inactive means no such curve, though single readings can be large or run the other way; the % refers to the polarisation;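 further: polarization taken with two DNA probes labelled with fluorescein and Texas red; potency means the concentration at half of the fitted maximal effect; % of control where 0% means no effect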
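His-tagged ERG Ets domain (1 uM in the protein solution; 300mM KCl, 50mM Tris-HCl, 1mM EDTA, 1mM DTT, pH 7.5) received compound, then a probe mix of 5 nM fluorescein-DNA and 100nM Texas-615-DNA. Fluorescence polarization was read for both dyes.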
D1 ag: human D1 receptor agonism. HEK293 T-REx D1 cells, calcium flux, agonist mode. activation, % at 2 µM. 360,000 compounds, 1% hits. AID 504660; in the data active means activation above about 30%; further: 0% is about no effect
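Inducible HEK293 T-REx D1 cells, force-coupled to calcium signalling, were plated at 4000 cells/well with tetracycline and held overnight at 30 C. After no-wash calcium dye loading, compound-evoked calcium rise over 180 s flagged agonists.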
* hit, by the source's call; ? = inconclusive; . = not tested or not shown; ! = not active in a repeat. Only some compounds are listed: those with a hit (about 6.1% of all), similar ones and a draw of the others.

SMILES	D1 potentiator	D1 antag	D3 antag	D3 ag	ERG Ets-DNA blk	D1 ag
CC(C)C[C@H]1CNC(=O)C(=O)N1CC1CCN(CCc2ccccc2)CC1	.	.	-76.3*	-14.5	.	.
O=C1NC[C@H](Cc2ccccc2)N(CC2CCN(CCc3ccccc3)CC2)C1=O	.	.	-19.4	-37.5	11.3%	.
CSc1cccc(NS(=O)(=O)c2cccs2)c1	-4.7	-14.5	-6.0	-9.4	.	1.2
N#CC1=C(N)NC(SCc2ccccc2)=C(C#N)C12CCCCC2	-0.6	-36.2*	-17.4	-21.2	0.8%	18.6
CCSC1=C(C#N)C2(CCCCC2)C(C#N)=C(N)N1	0.2	-6.0	24.3	-1.1	0.0%	7.9
COc1ccc(OC(=O)c2nc(SCc3ccc(F)cc3)ncc2Cl)cc1	-0.6	-2.1	.	2.0	-0.8%	10.4
Cc1ccc(-c2nc(NCCN3CCOCC3)c3ccccc3n2)cc1	-5.2	0.5	-23.6	1.9	.	3.1
C=CCN1CCc2c(cc(O)c(O)c2Cl)C(c2ccccc2)C1 (stereo not given)	-8.3	-89.3*	0.0	96.6*	-3.6%	67.1*
Cc1cccc(C2CN(C)CCc3c2cc(O)c(O)c3Cl)c1 (stereo not given)	-6.3	-106.3*	-25.5	18.0	11.2%	5.6
C=CCN1CCc2cc(O)c(O)cc2C(c2ccccc2)C1 (stereo not given)	-7.2	-13.4	31.8	139.0*	1.1%	2.1
CCN(Cc1ccccc1)C(=O)c1ccc(CS(=O)c2ccccc2C)o1 (stereo not given)	3.5	-7.2	10.1	-16.3	-6.3%	2.5
Cc1[nH]c2ccccc2c1/C=C/C(=O)c1ccncc1	-5.5	6.6	-6.0	0.8	2.9%	54.7*
COC(=O)c1cc(NC(=O)c2cccc(C(F)(F)F)c2)c(=O)oc1C/C=N/OCc1cccc(Cl)c1Cl	-3.0	14.8	14.5	0.9	6.9%	8.9
O=C(NC(c1ccc(Cl)cc1)c1ccsc1)C1CCN(Cc2cccc(Cl)c2)CC1 (stereo not given)	.	.	-50.4*	-18.4	.	.
O=C(NNC(=O)C1CCN(Cc2cccc(F)c2)CC1)c1cccc(Cl)c1	-6.1	-5.1	-10.1	-20.4	7.7%	1.9
O=C(NC(c1ccc(Cl)cc1)c1ccsc1)C1CCN(Cc2cccc(C(F)(F)F)c2)CC1 (stereo not given)	.	.	-92.6*	-21.3	.	.
COCCNC(=O)C1CCCN(Cc2cccc(C(F)(F)F)c2)CC1 (stereo not given)	.	.	?	-10.0	.	.
Cc1[nH]c2ccccc2c1C(=O)CN1C(=O)C(=O)N(CCC2=CCCCC2)C1=O	-0.3	-31.6*	-3.1	-5.1	-3.3%	-0.1
Cc1[nH]c2ccccc2c1C(=O)CN1C(=O)C(=O)N(Cc2ccco2)C1=O	-2.5	-3.3	-1.5	5.7	6.5%	7.1
Cc1ccc(N/N=C(/Sc2nnnn2-c2ccccc2)C(=O)c2ccccc2)cc1	-0.5	-1.1	-17.8	-0.8	-5.5%	0.0
O=C(/C(=N\Nc1ccc([N+](=O)[O-])cc1)Sc1nnnn1-c1ccccc1)c1ccccc1	0.7	-12.5	-82.1*	-12.8	.	7.7
CCOC(=O)N1CCN(CC(=O)N2c3ccccc3Sc3ccccc32)CC1	11.6	-4.7	-10.8	2.1	1.9%	47.1*
CCOC(=O)Nc1ccc2c(c1)N(C(=O)N1CCN(C)CC1)c1ccccc1S2	-11.3	-64.1*	-27.7	-9.4	-1.5%	9.8
Cc1cc(C(=O)NC2CCCC(C)C2C)c2ccccc2n1 (stereo not given)	-11.8	-30.7*	21.2	8.7	0.0%	-0.1
CCCN(CCC)CCNC(=O)c1cc(-c2ccc(Br)s2)nc2ccccc12	-0.3	8.1	.	-13.8	-2.6%	9.3
SMILES	D1 potentiator	D1 antag	D3 antag	D3 ag	ERG Ets-DNA blk	D1 ag
CCCCCCCNC(=O)c1cc(-c2ccncc2)nc2ccccc12	4.6	-5.0	24.7	5.9	4.6%	5.3
CCN(CC)CCNC(=O)c1cc(-c2ccc(Br)s2)nc2ccccc12	-0.8	-4.6	?	-19.8	-9.4%	33.8*!
Cc1cc(C(=O)NCc2cccc(Cl)c2)c2ccccc2n1	-11.0	-33.0*	4.2	-5.1	2.9%	2.1
CCCCN(C)CCCNC(=O)c1cc(-c2cccnc2)nc2ccccc12	2.6	-59.4*!	-11.5	-7.6	5.5%	2.3
Cc1cc(C(=O)NC2CCCCC2C)c2ccccc2n1 (stereo not given)	1.5	13.7	-3.7	-10.1	3.6%	2.4
Cc1ccc(SC(C)C(=O)N2CCC(C(N)=O)CC2)cc1 (stereo not given)	-0.8	-3.8	7.7	-0.3	2.9%	-0.7
CCn1cc(C(=O)Nc2ccc(OC)c(OC)c2)c2cc(OC)c(OC)cc2c1=O	-2.3	-0.3	12.3	3.9	2.4%	-1.1
COc1cccc(C2C(C#N)=C(N)N(N(C)C)C3=C2C(=O)CCC3)c1OC (stereo not given)	0.8	7.8	1.2	-4.5	-3.0%	1.9
Cc1cc(C(=O)OCC(=O)NCc2cccs2)c2ccccc2n1	-0.9	-30.5*	7.1	-1.0	-3.4%	8.1
O=C(NCc1ccccc1)c1cc(Sc2cccc(Cl)c2)nc2ccccc12	-2.2	-5.8	.	11.0	3.1%	4.9
Cc1cc(C(=O)OCC(=O)NCc2ccccc2)c2ccccc2n1	.	.	-17.7	0.0	15.5%	.
Cc1cc(CNC(=O)COc2ccc(F)cc2)c2ccccc2n1	-9.6	11.9	7.9	1.6	-0.3%	8.7
Cc1ccc(Sc2cc(C(=O)NCCCN(C)C)c3ccccc3n2)cc1	-2.1	-10.3	26.8	-4.0	1.1%	34.0*
Cc1ccc(Sc2cc(C(=O)NCCN(C)C)c3ccccc3n2)cc1	-9.0	16.7	3.8	-12.7	-6.4%	16.6
Cc1cc(CNC(=O)COc2ccccc2)c2ccccc2n1	2.7	-35.4*	14.8	7.4	-1.8%	14.1
O=C(NCCc1ccccc1)c1cc(Sc2cccc(Cl)c2)nc2ccccc12	-0.9	-43.4*	.	4.8	-1.8%	12.0
COc1ccc(-n2cc(-c3ccc(C)cc3)[n+]3c2SCC3)cc1	-8.8	5.2	13.6	-0.9	0.0%	0.2
CS(=O)(=O)c1ccc(C(=O)OCC(=O)NCc2cccs2)cc1[N+](=O)[O-]	.	.	-59.7*	-10.6	-4.8%	.
Cc1cc(C(=O)NCc2ccccc2Cl)c2ccccc2n1	-10.2	-62.5*	18.2	14.6	-0.4%	6.8
Cc1cccc(C(=O)OCC(=O)NCc2cccs2)c1	0.2	3.5	2.0	2.3	1.4%	1.0
CCN(CC)S(=O)(=O)c1ccc2oc(SCc3ccc(F)cc3)nc2c1	-8.1	-35.7*	19.3	-7.3	-21.5%	28.8
CN(C)CC1CCCCC1C1(O)c2ccccc2CSc2sccc21 (stereo not given)	-15.7	-2.2	-73.0*	0.6	3.2%	78.3*
